Each structure is given as a SMILES string. In all, about 52,000 compounds went through this assay and about 4,300 (8.3%) were called active. The sample holds actives, similar compounds and a random draw of the others, so the mix is not that of the screen. Unmarked numbers belong to inactive results. Cut-off read from the data, not from the text of the source: active = survival mostly below about 52% (no sharp cut-off); inactive = mostly above about 56%.

This test concerns DeltatarO mutant. Kind of test: growth inhibition of S. aureus wild type versus tarO mutant, primary screen, teichoic acid synthesis inhibitors, RN4220, OD600 (AID 463173). The following applies: OD600, 18 h, active compounds read low, screened at 18.75 µg/mL (by protocol).
Regarding `Cc1cc2c(cc1NC(=O)c1ccccc1Cl)n(C)c(=O)c(=O)n2C`, the survival is 79%.
On to `Cc1cc(C)c2oc(-c3cccc(NC(=O)COc4ccccc4Cl)c3C)nc2c1`, for which the survival is 42% (active).
With `CCOC(=O)/C=C(\C)Nc1cc(-c2ccc(Cl)cc2)[nH]n1` the figure was 68%; with `COc1cc2c(cc1OC)-c1n[nH]c(=S)n1C(C)(C)C2`, 90%.
For the molecule `Cc1ccc(CNC(=O)c2cc(S(=O)(=O)N3CCCCCC3)cn2C)cc1`, the survival is 74%.
The same measure for `O=C(Nc1ccccc1-c1ccccc1)NC1CCN(CC(=O)N2CCOCC2)CC1`: 73%; for `Cc1c(C(=O)Nc2ccc(Br)cc2F)oc2ccc(S(=O)(=O)N3CCC4(CC3)OCCO4)cc12`: 81%.
With `Cc1cc(C)cc(NC(=O)c2sc3nc[nH]c(=O)c3c2C)c1`, the survival is 91%.
In the case of `COc1ccc(-c2nc3nc(C)cc(N4CCN(c5cccc(C(F)(F)F)c5)CC4)n3n2)cc1`, the survival was 45%.
With `CCOc1ccc(NC(=O)Cn2c(=O)n(-c3ccccc3)c(=O)c3c4c(sc32)CCCC4)cc1` the figure was 90% (active); with `CCn1c(=O)cc(OCC(=O)Nc2cc(OC)c(OC)c(OC)c2)c2ccccc21`, 47%; with `O=C(Nc1ccc(Br)cc1)c1cc2nc(-c3ccccc3)cc(-c3ccccc3)n2n1`, 65%.
The same measure for `Brc1ccc(-c2cn3cc(Cc4ccccc4)sc3n2)cc1`: 64%.
Regarding `CC(C)(C)c1cc(C(C)(C)C)c2oc(=O)c(-c3nc4ccccc4[nH]3)cc2c1`, the survival is 69%.
With `CCc1ccccc1NC(=O)c1ccc(F)c(S(=O)(=O)N2CCN(c3cccc(Cl)c3)CC2)c1` the figure was 88%; with `CCn1c(=O)c2cc(C(=O)N(CCCOC(C)C)Cc3ccco3)sc2c2ccccc21`, 8% (active); with `COc1cccc(-c2nc(SCc3cc(=O)c4cc(Cl)ccc4[nH]3)n[nH]2)c1`, 94%.
With `CCOc1ccc(CNC(=O)Nc2ccc3c(c2)N(C)C(=O)c2ccccc2S3)cc1` the figure was 75%; with `O=C(CS(=O)(=O)c1cccc2nsnc12)Nc1ccc(F)cc1`, 97%; with `O=C(Cn1cnc2nc3c(cc2c1=O)CCCC3)Nc1ccc(F)cc1Cl`, 88%.
With `CCOc1ccc(C(=O)Nc2ccc3nc(SCc4ccccc4)sc3c2)cc1` the figure was 91%; with `CCOc1ccccc1CNC(=O)Cn1c(=O)c2cccn2c2ccc(F)cc21`, 68%.
Regarding `CCOC(=O)c1ccc(NC(=O)CSc2nc3cc4ccccc4cc3[nH]2)cc1`, the survival was 65%.
The same measure for `CCCOc1ccc(C(=O)Nc2cc(-c3nc4ccccc4[nH]3)ccc2C)cc1`: 44% (active).
As for `CC(C)OCCCNC(=O)c1ccc2c(c1)N(Cc1c(F)cccc1Cl)C(=O)c1ccccc1S2`, the survival was 76%.
In the case of `Cc1cc(N2CCCCC2)nc2ccc(NC(=O)CCC(=O)N3CCN(c4ccccc4)CC3)cc12`, the survival was 62%.
With `CCOC(=O)c1c(NC(=O)c2cc(-c3ccc(Cl)cc3)on2)sc(C)c1C` the figure was 68%; with `COC(=O)c1c(NC(=O)CCCOc2ccccc2)sc2c1CCC(C)C2` (stereo unspecified), 2% (active); with `COc1ccc(-c2nc3c4ccccc4n(CC(=O)Nc4cc(F)ccc4F)c(=O)n3n2)cc1`, 84%.
With `Cc1cccc(Cn2cccc2CNS(=O)(=O)c2ccc(Br)cc2)c1`, the survival was 76%.
As to `COCCN1C(=O)c2oc3cc(C)cc(C)c3c(=O)c2C1c1cccc(O)c1` (stereo unspecified), the survival was 71%.
Consider `COc1ccc(NC(=O)CSc2cc(-c3ccccc3)nc(C)n2)cc1`, for which the survival was 94%.
In the case of `CCc1ccc(NC(=O)Cn2c(=O)n(CCCC(=O)NCCc3ccc(OC)c(OC)c3)c(=O)c3ccccc32)cc1`, the survival was 77%.
Regarding `Cc1nc2nc(SCC(=O)Nc3cccc(Cl)c3)nn2c(C)c1Cc1ccccc1`, the survival is 85%.
Regarding `Cc1nc2nc(SCC(=O)NC3CCCCC3)nn2c(C)c1Cc1ccccc1Cl`, the survival is 25% (active).
With `CCc1ccc(CNC(=O)c2ccc(CS(=O)(=O)Cc3ccccc3C)o2)cc1`, the survival is 79%.
The same measure for `COc1cc(CNc2ccc3[nH]c(=O)[nH]c3c2)cc(Br)c1OCc1ccc(F)cc1`: 99%; for `O=C1CC(c2ccccc2)Cc2[nH]c(=O)c(C(=O)Nc3ccc(OC(F)(F)F)cc3)cc21` (stereo unspecified): 163%.
The same measure for `Cc1ccc(CN(Cc2ccco2)C(=O)COc2c(C)cc(C)cc2C)cc1`: 54%; for `COc1ccc(CNC(=O)c2cc3cc(C)ccc3n2C)cc1`: 74%.
Turning to `COc1cc(O)ccc1-c1nc2ccc(Br)cn2c1Nc1ccccc1C`, the survival was 46% (active).
The same measure for `COc1cc(NC(=O)C2CCCN(S(=O)(=O)c3ccc4c(c3)CCCC(=O)N4)C2)cc(OC)c1` (stereo unspecified): 94%; for `O=C(CCS(=O)(=O)c1nc(-c2cccs2)cc(C(F)(F)F)n1)Nc1ccc(Br)cc1`: 61%; for `COc1ccccc1NC(=O)C1=C(C)Nc2c(C(=O)Nc3cccc(C)c3)cnn2C1c1ccccc1C` (stereo unspecified): 89%.
In the case of `Cc1nn(CCC(=O)NCc2ccc(Cl)cc2)c(=O)c2nn(-c3ccccc3)c(C)c12`, the survival was 0% (active).
With `O=C(CCCn1c(=O)c2ccccc2n(CC(=O)Nc2cccc(Cl)c2)c1=O)NCc1ccc2c(c1)OCO2`, the survival is 76%.
With `Cc1ccc(NC(=O)Cn2c(=O)oc3cc(S(=O)(=O)N4CCCC4)ccc32)cc1F` the figure was 113%; with `Cc1ccc2c(=O)cc(C(=O)Nc3sc4c(c3C(=O)NCC3CCCO3)CCCC4)oc2c1C` (stereo unspecified), 85%; with `CSc1nc2c([nH]c3ccccc32)c(=O)n1-c1ccc(C)cc1`, 87%.
With `CCCSc1ncc(Cl)c(C(=O)NCc2ccc(C)cc2)n1`, the survival was 57%.
Consider `CCN1CCN(c2cc(C)c3cc(NC(=O)c4cc(OC)cc(OC)c4)ccc3n2)CC1`, for which the survival is 47% (active).
With `COc1ccc(NC(=O)Cn2c(=O)oc3cc(S(=O)(=O)NC4CCCC4)ccc32)cc1OC` the figure was 93%.
Regarding `Cc1cc(SCC(=O)Nc2ccc(Cl)cc2)nc2ccccc12`, the survival was 65%.
With `O=C(NCCn1cc(SCc2ccccc2)c2ccccc21)c1cccs1` the figure was 54% (active).
With `CCc1cccc(C)c1NS(=O)(=O)c1c(C(=O)N2CCCCCC2)c(C)n(C)c1C` the figure was 101%; with `CCCCNCc1cccn1-c1sc2c(c1C#N)CCCC2`, 109%.
With `COC(=O)c1c(NC(=O)c2nc(SC)ncc2Cl)sc2c1CCCC2` the figure was 85%; with `CCOc1ccc2oc(=O)cc(CN3CCN(C(=O)c4ccc(F)cc4)CC3)c2c1`, 31% (active); with `COc1cccc(CNC(=O)C2CCN(c3ncnc4c3nc3n4CCCCC3)CC2)c1`, 86%.
`O=C(COc1ccccc1-c1nc(-c2ccccc2)no1)Nc1ccccc1[N+](=O)[O-]`: the survival is 31% (active).
With `CCC1CN(C(=O)NCc2ccc(F)cc2)c2cc(C)ccc2O1` (stereo unspecified) the figure was 52%; with `Cc1ccc(OCCSc2nc3ccc(NC(=O)c4ccco4)cc3s2)cc1`, 84%.
Turning to `COC(=O)c1c(NC(=O)c2cc(=O)c3c(C)cc(C)cc3o2)sc2c1CCCC2`, the survival was 61%.
The same measure for `COc1ccc(Nc2nnc(-n3nc(C)cc3C)c3ccccc23)cc1`: 85%.
With `COc1ccc(C2Sc3ccccc3NC3=C2C(=O)c2ccccc23)c(OC)c1OC` (stereo unspecified) the figure was 77%.
The same measure for `CCCCc1nn2c(C)c(-c3ccc(OCC)cc3)nc2s1`: 103%; for `CCOC(=O)Cn1c(=O)oc2cc(S(=O)(=O)N3CCN(c4ccc(F)cc4)CC3)ccc21`: 117%; for `Cc1cccc(NC(=O)Cn2c(SCC(=O)NCc3ccccc3)nc3ccccc32)c1C`: 119%.
For the molecule `CC(C)C(=O)OCc1cc(=O)n2nc(C3CC3)sc2n1`, the survival was 86%.
The same measure for `CC(C)(C)OC(=O)N/N=C/c1cccc(O)c1`: 79%; for `Cc1c(NC(=O)c2cc(-c3ccc(Cl)c(Cl)c3)on2)c(=O)n(-c2ccccc2)n1C`: 38% (active).
With `Cc1ccc(S(=O)(=O)c2nc(-c3cccc(Cl)c3)oc2NCc2ccccc2)cc1` the figure was 168%; with `COc1ccc(NC(=O)NCC2CCN(Cc3ccccc3F)CC2)c(OC)c1`, 96%; with `CCN1CCC(N(Cc2cccc(OC)c2)C(=O)Nc2cccc(C)c2C)CC1`, 20% (active).
The same measure for `CC(C)OC(=O)CSc1n[nH]c(-c2cccnc2)n1`: 108%; for `COc1ccc(OC)c(S(=O)(=O)NCCc2csc3nc(-c4ccccc4)nn23)c1`: -1% (active).
Consider `CCCCN(C)CCNC(=O)c1ccc2c(c1)NC(=O)CN2`, for which the survival is 71%.
Regarding `COc1ccc2c(c1)CC(C(=O)NCCN1CCN(c3ccccc3F)CC1)CO2` (stereo unspecified), the survival was 47% (active).
As for `COc1ccccc1NC(=O)C(C#N)Cc1cc2cc(C)cc(C)c2[nH]c1=O` (stereo unspecified), the survival is 98%.
With `CCOc1ccc(C(=O)O)o1` the figure was 94%; with `COC(=O)c1cc2oc(C)cc2n1Cc1ccc(C)cc1`, 69%; with `Cc1ccc(-c2cn3c(n2)sc2cc(C(=O)NCCCc4ccccc4)ccc23)c(C)c1`, 48%.
Regarding `CCOCCc1nn2c(=O)cc(COC(=O)COc3ccc(C)c(C)c3)nc2s1`, the survival was 89%.
With `CCc1ccc(-c2cn3c(n2)sc2cc(C(=O)NCC(C)c4ccccc4)ccc23)cc1` (stereo unspecified) the figure was 69%; with `CCCOc1ccc(NC(=O)CC2C(=O)N(c3ccccc3)C(=O)N2Cc2ccc(F)cc2)cc1` (stereo unspecified), 17% (active); with `COc1ccccc1Nc1nc(Nc2cccc(C(F)(F)F)c2)nc(N2CCOCC2)n1`, 73%.
In the case of `Cc1cccc(C(=O)Nc2nnc(S(=O)(=O)N3CCOCC3)s2)c1`, the survival is 58%.
The same measure for `CCc1ccccc1NC(=O)CSc1nnc(COc2ccccc2Cl)o1`: 66%; for `O=C(CC1C(=O)N(c2ccc(F)cc2)C(=O)N1Cc1ccc2c(c1)OCO2)Nc1ccc(F)cc1` (stereo unspecified): 72%.
Turning to `Cc1nnc(Nc2ccc(C(=O)O)cc2)[nH]c1=O`, the survival is 108%.
The same measure for `COc1ccc2c(c1)c1c(c(=O)n(CCc3ccccc3)c(=O)n1Cc1cccc(Cl)c1)n2C`: 76%.

The record behind these values is PubChem BioAssay AID463173 (ICCB-Longwood Screening Facility, Harvard Medical School, 2010).
